Wnt bcat act – Wnt/beta-catenin pathway activation. 300,000 tested, 1.2% active. AID 743398. activation, % at 9.35 µM. Wnt/beta-catenin reporter cell assay, activator, plate reader; in the data active = activation above about 30%, passing the limit was not always enough; inconclusive = no clear call, values can overlap the other calls;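 also: 0% = neutral control wells and 100% = positive control wells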
esBAF inh – SWI/SNF esBAF complex inhibition; 350,000 tested, 2% active; mouse ES cells, Bmi1-luciferase knock-in reporter, 24 h; 100% = twice the neutral-well signal; reporter increase, % at 12.5 µM; in the data active = activation above about 40%; inconclusive = no clear call, values can overlap the other calls;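 also: 0% = median of the plate's neutral control wells and 100% = double that signal; a rise in the Bmi1 reporter signal indicates esBAF inhibition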
Statin myotox sup – protects C2C12 myotubes from simvastatin toxicity; ATP luminescence, 48 h; scaled: DMSO 0, geranylgeraniol control 100; rescue of ATP level, % at 7.49 µM; 330,000 tested, 0.78% active; AID 602340;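 active = mean ATP rescue above about 67%, or every replicate alone reaching that limit, limit read from the data, passing the limit was not always enough; inconclusive = no clear call, values can overlap the other calls; inactive = mean under the limit and some replicate under it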;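 also: myotubes were challenged with 10 µM simvastatin during compound exposure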
MITF act – MITF TRPM1 promoter activation in melanoma cells | SK-MEL-5 TRPM1-promoter luciferase, 24 h; % of positive control, neutral wells = 0 | activation, % at 12.5 µM | 300,000 tested, 0.75% active | AID 588334;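 active = mean activation of at least 80% with every replicate also reaching 80%; inconclusive = mean reaches 80% but some replicate falls short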;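 also: 0% = neutral control wells and 100% = parthenolide positive control wells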
FXN GAA850 act – frataxin GAA850 promoter activation | HEK293 lucGAA850 FXN promoter luciferase reporter, 24 h; percent of 10 µM SAHA response | activation, % at 6 µM | 360,000 tested, 0.56% active | AID 540364;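 active = activation above the average of all compounds screened plus 3 SD, cutoff fixed separately per campaign, cut at about 7.5% in these data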;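 also: 0% = DMSO wells and 100% = 10 µM SAHA wells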
Numbers without * were called inactive; ? = inconclusive; . = no result given. Shown are actives, neighbours in structure and some others; about 3.3% of the full set was active somewhere.

SMILES	Wnt bcat act	esBAF inh	Statin myotox sup	MITF act	FXN GAA850 act
COc1ccc(C(CNC(=O)c2cccn2C)N2CCOCC2)cc1 (stereo not given)	18	57*	6	44	1
Cc1ccc(S(=O)(=O)N(C)C[C@H]2OCCCC[C@H](C)Oc3ccc(NC(=O)Nc4ccc5c(c4)OCO5)cc3C(=O)N([C@H](C)CO)C[C@H]2C)cc1	.	49*	.	.	.
CCCCc1noc2c1/C(=N\O)CC(c1ccccc1)C2 (stereo not given)	2	59*	3	56	4
CC(=O)c1c(C)[nH]c(C(=O)Nc2cccc(C)n2)c1C	39*	-6	-1	60	-1
COc1ccc(NC(=O)c2cc3ccccc3o2)cn1	43*	68*	-6	104*	3
Clc1ccc(OCc2nnc(-c3ccccc3Br)o2)c(Cl)c1	19	79*	-9	106*	5
CCOC(=O)c1c(CN2CCN(Cc3ccccc3)CC2)n(C)c2cc(Br)c(OC)cc12	-6	-7	2	5	1
CCOC(=O)C1(C)C=C(Nc2cccc(OC)c2)C(=O)N1c1ccccc1 (stereo not given)	43*	.	.	.	1
CC(C)NC(=O)N(C)C[C@@H]1Oc2ccc(NC(=O)Cn3cnnn3)cc2CC(=O)N([C@@H](C)CO)C[C@H]1C	.	-2	-7	.	.
CC(=O)COc1ccc2c3c(c(=O)oc2c1C)CCCCC3	.	45*	-57	72	5
Cc1cc(N2CCOCC2)n2ncc(-c3ccccc3)c2n1	.	-56	11	-9	-3
O=C(COC(=O)c1ccc(S(=O)(=O)N2CCOCC2)cc1)NC1CCCCCCC1	89*	5	3	-1	0
COc1cc2ncnc(NCc3ccc(Cl)cc3)c2cc1OC	-1	.	.	-4	-1
CC(=O)N1[C@@H]2c3cccc(=O)n3C[C@@H]2[C@@H](CO)[C@@H]1C(=O)NCc1ccc(F)cc1	.	3	7	.	.
COc1cc(C(=O)N/N=C/c2ccc(OC(=O)c3cccc(C)c3)cc2)ccc1O	3	5	-7	8	-1
O=C(COC(=O)c1cccs1)NCc1ccco1	.	-7	131*	-10	3
O=C(Nc1ccccc1Cl)c1ccccc1Cl	0	14	12	32	2
Oc1ccc(Nc2nc(-c3cccnc3)cs2)cc1	.	39	13	.	9.0*
CCS(=O)(=O)NCC[C@H]1CC[C@H](NC(=O)C2CCC2)[C@@H](CO)O1	.	3	3	.	.
Nc1c(C(=O)c2ccccc2)oc2ccccc12	5	10	.	5	5
Cc1cc(=O)[nH]c(N/N=C/c2c[nH]c3ccccc23)n1	2	5	-10	9	2
Cc1ccc(C(=O)NCC(=O)NCCCc2ccccc2)s1	-1	-1	3	-5	1
CC(C)COCC(O)CCC(=O)NNC(=S)Nc1ccccc1 (stereo not given)	-2	.	.	11	2
CC(C(=O)N1CCOCCOCCOCCOCCOCC1)N1C(=O)c2ccccc2C1=O (stereo not given)	-1	.	.	3	3
Clc1ccc(N2CCN(c3cnc4ccccc4n3)CC2)cc1	.	45*	9	39	4
SMILES	Wnt bcat act	esBAF inh	Statin myotox sup	MITF act	FXN GAA850 act
O=C(NNC(=S)Nc1cccc(Cl)c1)c1ccccc1	17	?	5	33	5
Cc1cc(C)n(-c2nc(NC(C)C)nc(NC(C)C)n2)n1	.	-3	15	.	9.6*
N#CCNC(=O)c1cccn1-c1ncc(C(F)(F)F)cc1Cl	38*	-1	3	-3	1
C[C@H](CO)N1C[C@H](C)[C@@H](CN(C)S(=O)(=O)c2ccc(F)cc2)OCCCC[C@H](C)Oc2ccc(NS(=O)(=O)c3cn(C)cn3)cc2C1=O	.	-13	.	.	.
COc1cccc(/C=N/NC(=O)Cn2ccnc2C)c1	-2	.	.	-3	1
Oc1ccc(Nc2nc(-c3ccc(O)cc3)cs2)cc1	.	.	.	15	-4
COC(=O)c1cc2c(s1)-c1ccc(OC)cc1CC2	67*	.	.	54	4
CC(C)C(=O)Nc1ccc2c(c1)C(=O)N(C)[C@H]1CC[C@@H](CC(=O)N[C@H](C)c3ccccc3)O[C@@H]1CO2	.	7	-8	.	.
O=C(C[C@H]1C=C[C@@H](NS(=O)(=O)c2ccc(F)cc2)[C@@H](CO)O1)NCCN1CCCCC1	.	-2	-2	.	.
O=C(NCc1ccco1)c1ccccc1NS(=O)(=O)c1ccc2c(c1)OCCO2	.	7	109*	7	0
CCOC(=O)c1cccc(COC(=O)c2cccc(-c3nnc(-c4ccccc4)o3)c2)c1	55*	.	.	-6	2
COc1ccccc1NC(=O)CN1C(=O)CCS(=O)(=O)c2ccccc21	.	1	125*	-9	0
COc1cc(OC)cc(C(=O)N2CCN(C(=O)c3cccs3)CC2)c1	-1	6	0	-5	2
CSc1ccccc1NC(=S)NCc1ccc(Cl)cc1	13	59*	0	7	3
N/C(=N\OC(=O)c1ccc2ccccc2c1)c1ccncc1	34*	.	.	?	2
CC(Sc1nnc(-c2ccccc2F)o1)C(=O)Nc1ccc(N2CCOCC2)cc1 (stereo not given)	-2	18	-13	34	4
CCn1ccc(=N)cc1	-1	-15	113*	3	1
S=c1[nH]nc(-c2ccncc2)n1/N=C/C(Cl)=C\c1ccccc1	32*	.	.	71	4
Cc1cccc2sc(NC(=O)CN(C)S(=O)(=O)c3ccc(Br)s3)nc12	.	0	100*	-8	1
CC1Cc2ccccc2N1C(=O)/C=C/c1cccc(F)c1 (stereo not given)	14	90*	-14	96*	5
COc1ccc2nc(NC3=NCCC3)sc2c1	57*	58*	-21	65	4
Cc1noc(C)c1S(=O)(=O)N1CCC(C(=O)N2CCN(c3ccccc3Cl)CC2)CC1	0	0	137*	-9	-2
COc1ccccc1NC(=O)Nc1ccc2c(c1)CCC2	19	.	.	112*	2
Clc1ccc(-c2nnc(C3CCCCC3)o2)cc1	27	37	123*	38	2
COCC(=O)Nc1ccc2c(c1)OC[C@@H](C)N(C(=O)COC)C[C@@H](C)[C@@H](OC)CN(C)C2=O	.	3	-3	.	.
SMILES	Wnt bcat act	esBAF inh	Statin myotox sup	MITF act	FXN GAA850 act
CCOC(=O)[C@H]1[C@H]2COc3ccc(Cl)cc3[C@@H]2N2C(=O)c3cc(Cl)ccc3NC(=O)[C@@]12C	-3	-1	3	-3	-10
O=C(NC(=S)Nc1cnc2ccccc2c1)c1ccccc1	53*	.	.	55	5
OC(c1ccccc1)c1ncc(-c2ccc(Cl)cc2)[nH]1 (stereo not given)	-4	47*	-5	.	2
CC(C)c1cn(CC[C@H]2CC[C@@H](NS(=O)(=O)Cc3ccccc3)[C@H](CO)O2)nn1	.	-2	4	.	.
C[C@H](CO)N1C[C@H](C)[C@@H](CN(C)CC2CC2)Oc2cc(-c3cccc(C#N)c3)ccc2S1(=O)=O	.	-4	-7	.	.
Cc1cccc(C#Cc2ccccc2)n1	67*	11	-1	76	2
CC(=Nc1cccc(C)c1)c1sc2ccccc2c1O	.	52*	-51	46	5
COc1ccccc1S(=O)(=O)N(C)C[C@@H]1OCc2ccccc2-c2c(n(C)c3ccccc23)C(=O)N([C@@H](C)CO)C[C@@H]1C	.	1	1	.	.

Screening results deposited in PubChem BioAssay by several laboratories.
